# Results: PubChem BioAssay (EPA / NIEHS)
# “And” between values parts separate entries of the source, which are not always exact repeats. Equal entries are not always repeated. More than one record can exist for a structure, and the calls need not agree. The source made the active and inactive calls. The calls were made as follows: active = hit-call score of the fitted dose curve at least 0.9, where 1 is the maximum; inactive = score below 0.9.
# Read-out: urokinase Plasminogen Activator (uPA), PLAU (gene 5328)
# Assay: BSK_BF4T_uPA: BioMAP Diversity Plus: BF4T Assay for urokinase Plasminogen Activator (uPA) Biomarker Activity (AID 2284275)
# Settings: primary human bronchial epithelial cells with fibroblasts
# Outline: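 uPA levels measured by ELISA at 24 hours in BF4T cultures (bronchial epithelial cells plus dermal fibroblasts) and compared with DMSO; cytotoxicity tracked in parallel cultures by sulforhodamine B staining.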
Structure (SMILES),outcome,AC50
O=C(O)CCC(F)(F)C(F)(F)C(F)(F)C(F)(F)C(F)(F)C(F)(F)F,inactive,–
O=C(CC(=O)C(F)(F)C(F)(F)C(F)(F)F)c1cccs1,–,46.4 µM (active) and 35.8 µM (active)
O=S(=O)(O)C(F)(F)C(F)(F)C(F)(F)C(F)(F)C(F)(F)C(F)(F)C(F)(F)C(F)(F)C(F)(F)C(F)(F)F,inactive,–
O=P(O)(O)CCC(F)(F)C(F)(F)C(F)(F)C(F)(F)C(F)(F)C(F)(F)F,inactive,–
O=P(O)(O)CCC(F)(F)C(F)(F)C(F)(F)C(F)(F)C(F)(F)C(F)(F)C(F)(F)C(F)(F)F,inactive,–
O=C(O)C(F)(F)OC(F)(F)C(F)(F)OC(F)(F)C(F)(F)OC(F)(F)C(F)(F)C(F)(F)C(F)(F)F,inactive,14.6 µM (active)
C=CC(=O)OCCC(F)(F)C(F)(F)C(F)(F)C(F)(F)C(F)(F)C(F)(F)C(F)(F)C(F)(F)F,inactive,–
CN(CCO)S(=O)(=O)C(F)(F)C(F)(F)C(F)(F)C(F)(F)C(F)(F)C(F)(F)C(F)(F)C(F)(F)F,inactive,–
CN(Cc1cnc2nc(N)nc(N)c2n1)c1ccc(C(=O)N[C@@H](CCC(=O)O)C(=O)O)cc1,inactive,–
OCC(F)(F)C(F)(F)C(F)(F)C(F)(F)C(F)(F)C(F)(F)C(F)(F)C(F)(F)C(F)(F)C(F)(F)C(F)(F)F,inactive,–
O=C(O)CCC(F)(F)C(F)(F)C(F)(F)C(F)(F)C(F)(F)F,inactive,–

# Read-out: Matrix Metallopeptidase 9 (MMP9), MMP9 (gene 4318)
# Assay: BSK_BF4T_MMP9: BioMAP Diversity Plus: BF4T Assay for Matrix Metallopeptidase 9 (MMP9) Biomarker Activity (AID 2284276)
# Settings: primary human bronchial epithelial cells with fibroblasts
# Outline: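 MMP-9 levels were measured by ELISA after 24 h exposure of bronchial epithelial cell/dermal fibroblast co-cultures, with DMSO as baseline. Parallel cultures were stained with 0.1% SRB after TCA fixation, read at 560 nm, to flag overt cytotoxicity.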
Structure (SMILES),outcome,AC50
O=C(O)CCC(F)(F)C(F)(F)C(F)(F)C(F)(F)C(F)(F)C(F)(F)F,inactive,–
O=C(CC(=O)C(F)(F)C(F)(F)C(F)(F)F)c1cccs1,–,28.8 µM (active) and 22.4 µM (active)
O=S(=O)(O)C(F)(F)C(F)(F)C(F)(F)C(F)(F)C(F)(F)C(F)(F)C(F)(F)C(F)(F)C(F)(F)C(F)(F)F,inactive,–
O=P(O)(O)CCC(F)(F)C(F)(F)C(F)(F)C(F)(F)C(F)(F)C(F)(F)F,inactive,–
O=P(O)(O)CCC(F)(F)C(F)(F)C(F)(F)C(F)(F)C(F)(F)C(F)(F)C(F)(F)C(F)(F)F,inactive,–
O=C(O)C(F)(F)OC(F)(F)C(F)(F)OC(F)(F)C(F)(F)OC(F)(F)C(F)(F)C(F)(F)C(F)(F)F,–,11.2 µM (active) and 8.88 µM (active)
C=CC(=O)OCCC(F)(F)C(F)(F)C(F)(F)C(F)(F)C(F)(F)C(F)(F)C(F)(F)C(F)(F)F,inactive,–
CN(CCO)S(=O)(=O)C(F)(F)C(F)(F)C(F)(F)C(F)(F)C(F)(F)C(F)(F)C(F)(F)C(F)(F)F,inactive,–
CN(Cc1cnc2nc(N)nc(N)c2n1)c1ccc(C(=O)N[C@@H](CCC(=O)O)C(=O)O)cc1,inactive,–
OCC(F)(F)C(F)(F)C(F)(F)C(F)(F)C(F)(F)C(F)(F)C(F)(F)C(F)(F)C(F)(F)C(F)(F)C(F)(F)F,inactive,–
O=C(O)CCC(F)(F)C(F)(F)C(F)(F)C(F)(F)C(F)(F)F,inactive,–
